The list is not random: actives were taken first. Their share in the collection is about 5.4%.
Calb FLC – C. albicans growth inhibition with fluconazole, primary screen, CaCi-2 strain, Alamar Blue fluorescence. AID 1979, 2009. 300,000 compounds, 0.57% hits. growth inhibition, % (no concentration beside the values). C. albicans CaCi-2 (fluconazole-resistant clinical isolate) + fluconazole, 48 h;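 active = growth inhibition above about 58% in most replicates, limit read from the data, passing the limit was not always enough; inconclusive = exactly half the replicates above a set limit; inactive = most replicates below a set limit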;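 note: all wells also contain fluconazole at 8 µg/ml as a sub-toxic cotreatment; 0% = median of DMSO wells and 100% = median of geldanamycin control wells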
PP5 primary – PP5 phosphatase inhibitors, primary screen, biochemical, fluorescence; Serine/threonine-protein phosphatase 5 (Homo sapiens), P53041; purified PP5c, OMFP substrate fluorescence; inhibition, % at 6.7 µM; 320,000 compounds, 0.18% hits;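 active = inhibition above the campaign's mean inhibition across all tested compounds plus 3 SD, cut at about 9.5% in these data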;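 note: 0% = DMSO only and 100% = 100 µM cantharidin control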
ALR inh – inhibitors of human ALR sulfhydryl oxidase, primary screen, biochemical, H2O2 detection, HRP-luminol luminescence, single point; purified ALR, DTT oxidation; inhibition, % (no concentration beside the values); 290,000 compounds, 3.8% hits;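 active = mean replicate inhibition above about 79%, with every replicate also reaching it, limit read from the data; inconclusive = only one of the two criteria met; inactive = mean below limit and not every replicate reaching it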
Target sequence (P55789 whole entry, looked up): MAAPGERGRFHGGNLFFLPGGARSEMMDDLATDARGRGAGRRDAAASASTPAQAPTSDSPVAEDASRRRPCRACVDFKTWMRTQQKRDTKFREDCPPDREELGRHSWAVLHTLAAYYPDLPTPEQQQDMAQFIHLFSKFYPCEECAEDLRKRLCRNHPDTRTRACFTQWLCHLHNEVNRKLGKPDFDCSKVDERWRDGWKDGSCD
CSC inhib – cancer stem cell viability inhibitors, primary screen, luminescence; 300,000 compounds, 1.1% hits; inhibition, % at 7.5 µM; cancer stem cell-like cells viability; in the data active = inhibition above about 75%; inconclusive = no clear call, values can overlap the other calls; tested in HMLE shEcad cells
PP1 counter – PP1-alpha phosphatase inhibitors, primary screen, counter-screen for PP5 inhibitor project, biochemical, fluorescence, OMFP substrate, single point; 320,000 compounds, 0.9% hits; Serine/threonine-protein phosphatase PP1-alpha catalytic subunit (Homo sapiens), P62136; inhibition, % at 6.7 µM; purified PP1alpha; AID 2235, 2010;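 active = inhibition above the mean inhibition of all tested compounds plus 3 SD, computed separately for each screening campaign, cut at about 15% in these data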
Target sequence (P62136 whole entry, looked up): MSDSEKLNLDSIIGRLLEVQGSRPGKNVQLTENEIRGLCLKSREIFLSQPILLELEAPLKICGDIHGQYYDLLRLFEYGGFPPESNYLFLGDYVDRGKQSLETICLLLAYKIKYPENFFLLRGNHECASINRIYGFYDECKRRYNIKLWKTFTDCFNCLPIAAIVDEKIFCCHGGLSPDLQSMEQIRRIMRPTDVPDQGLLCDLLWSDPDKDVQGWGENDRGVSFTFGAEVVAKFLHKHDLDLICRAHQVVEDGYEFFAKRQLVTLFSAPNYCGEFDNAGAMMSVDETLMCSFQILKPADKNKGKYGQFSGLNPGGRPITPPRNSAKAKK
The depositor's hits bear a star; u = inconclusive; x = no result shown.

SMILES | Calb FLC | PP5 primary | ALR inh | CSC inhib | PP1 counter
Cc1cc(C(=O)COC(=O)c2ccc3c(c2)NC(=O)CS3)c(C)n1CCc1ccc(Cl)cc1 | -7 | -10 | -14 | 15 | -1
Cc1c(NC(=O)C(C)OC(=O)CNC(=O)c2ccc(C(C)(C)C)cc2)c(=O)n(-c2ccccc2)n1C (centres undefined) | -5 | 1 | -2 | -10 | -2
COc1ccccc1OCCSc1nnc(C)n1-c1ccccc1 | 0 | 3 | -1 | -10 | -5
CCOc1ccc(-n2c(SCC(=O)Nc3ccc(Br)cc3)nc3n[nH]c(C)c3c2=N)cc1 | -5 | 3 | -6 | x | 17*
CCOC(=O)C1=C(O)/C(=C\c2cc(C)n(-c3ccccc3F)c2C)N=C1C | 15 | -1 | -6 | -10 | -2
CCOC(=O)n1ccc(C(=O)Nc2ccccc2F)n1 | -8 | -1 | 96* | -15 | -5
O=C(c1oc2ccccc2c1N1CCCCC1)N1CCCCC1 | -1 | 4 | 99* | -12 | -2
O=C(NC(=S)N1CCCC(C(F)(F)F)C1)c1ccc(F)cc1 (centres undefined) | 8 | 0 | 15 | -5 | 2
O=C(CN1CCCN(S(=O)(=O)c2ccc(Br)s2)CC1)Nc1ccc(Cl)cc1 | 1 | 6 | 91* | 9 | 5
CCNC(=S)Nc1cccc(S(=O)(=O)Nc2ccccc2OC)c1 | -3 | 3 | 24 | 23 | -2
CCOC(=O)c1c(CN2CCCCC2)n(C)c2cc(Br)c(OC)cc12 | 1 | 4 | -5 | 1 | -1
COCCCNC(=O)CCc1ccccc1 | -12 | 1 | -7 | 0 | 1
COc1ccc(-c2cn(CCC(=O)O)c(-c3ccncc3)n2)cc1 | x | 0 | 69 | -11 | 0
Cc1ccc(-c2nc(CS(=O)CC(=O)NCCCc3ccccc3)c(C)o2)cc1 (centres undefined) | -8 | 2 | 98* | -6 | 0
CN=c1scc(-c2cccs2)n1/N=C/c1ccc(O)c(O)c1O | 64 | 7 | 99* | 48 | 2
CSCc1nnc(NC(=O)c2ccc(S(=O)(=O)N(CC(C)C)CC(C)C)cc2)o1 | -31 | x | x | x | x
COc1ccc(-c2nc(SC(CC(=O)NCc3ccccc3)c3ccc(OC)c(OC)c3)n[nH]2)cc1 (centres undefined) | -5 | 5 | 95* | -8 | 0
CCOC(=O)CSc1nc2sc3c(c2c(=O)n1-c1ccc(OC)cc1)CCN(C)C3 | 1 | x | 99* | -5 | x
Cc1ccc(OCCn2cc(/C(N)=N/O)c3ccccc32)cc1C | 23 | 3 | 78* | -1 | 8
CC1CCCC(NC(=O)COC(=O)c2cc(=O)[nH]c3ccccc23)C1C (centres undefined) | x | x | -11 | -20 | x
CC(=O)SC1CC(=O)N(c2c(C)cccc2C)C1=O (centres undefined) | 2 | 0 | x | -3 | 1
Cc1cc(C)c2[nH]c(=O)c(CN(Cc3cccs3)C(=S)NCc3ccco3)cc2c1 | -6 | 2 | 2 | 88* | 16*
CN(C)C(=S)c1ccccc1 | -5 | -1 | -19 | 1 | -1
CCCNC(=O)c1cc2c3ccccc3n(C)c2s1 | 5 | 1 | 99* | 7 | 0
COc1ccc(-c2ccc(CCC(=O)O)n2NC(=O)c2cccs2)cc1 | 14 | 2 | 56 | 2 | 3
SMILES | Calb FLC | PP5 primary | ALR inh | CSC inhib | PP1 counter
CCOc1ccc(-n2c(Cc3cc(=O)[nH]c(=O)[nH]3)nnc2SCC(N)=O)cc1 | 6 | 1 | -32 | -17 | 1
CN(C)c1ccc(/C(=N\O)c2ccccc2)cc1 | -21 | 6 | 94* | 7 | -1
Cc1nc(C)c(-c2csc(Nc3cccc(O)c3)n2)s1 | 41 | 3 | 32 | 5 | 2
CCOc1ccc(NC(=O)COc2ccc(-n3cnnn3)cc2)cc1 | x | 3 | -1 | x | -5
CCOc1ccc(CCNC(=O)CS(=O)Cc2nc(-c3ccc(C)cc3)oc2C)cc1 (centres undefined) | u | 4 | 99* | -7 | 2
CC(=O)SC1CC(=O)N(c2ccc(C(C)(C)C)cc2)C1=O (centres undefined) | -1 | 2 | 98* | 1 | -5
Cc1ccc(-c2[nH]c(-c3ccc(C(=O)O)cc3)nc2-c2ccccc2)cc1 | 1 | 5 | 99* | 7 | 11
CCOC(=O)CNC(=O)CSc1nnc(C)c(=O)[nH]1 | 5 | 1 | 2 | -8 | -2
CCN(CC)c1ccc(NC(=O)c2ccccc2F)cc1 | 2 | -2 | 99* | 43 | 0
CCOc1ccc(C(=O)NNC2CC(=O)N(Cc3ccc(Cl)cc3)C2=O)cc1OC (centres undefined) | 0 | 0 | 97* | -2 | 10
Cc1cc(O)c(C(=O)Cc2csc(C)n2)c(O)c1 | 13 | 3 | 5 | 4 | 1
CC(=O)Nc1ccc(NC(=O)C(C)n2nc(C)c([N+](=O)[O-])c2C)cc1 (centres undefined) | 1 | 3 | -13 | 10 | 1
COc1ccccc1N1C(=O)CC(N2CCc3ccccc32)C1=O (centres undefined) | 10 | 1 | 41 | 6 | -2
c1ccc(-n2cnc3cc(NCc4ccncc4)ccc32)cc1 | 3 | 2 | 99* | 2 | -3
CCOC(=O)N1CCC(NC(=O)CSCc2nc(-c3cccc(OC)c3)oc2C)CC1 | 13 | 1 | 99* | -13 | -6
CC(=O)N1CCN(c2ccc(N)cc2)CC1 | x | -1 | 99* | 2 | 0
CCOC(=O)c1c(CSc2ccsc2)n(C)c2cc(Br)c(O)c(CN(C)C)c12 | -1 | 2 | 97* | 8 | -1
COC(=O)c1c(NC(=O)c2cccnc2)sc(C)c1C | 1 | 2 | -8 | -6 | 2
CCOC(=O)c1ccc(NC(=O)C2C3CCC(C3)C2C(=O)O)cc1 (centres undefined) | -2 | -5 | -1 | x | -1
COc1cc(-c2nc3ccccn3c2/N=C/c2ccc(F)cc2)ccc1O | 2 | 3 | 95* | 2 | 5
Cc1oc(-c2ccc(F)cc2)cc1-c1nn2c(-c3ccoc3C)nnc2s1 | -3 | 3 | 97* | -16 | 15*
CC(C)(C)N1C(=O)Cc2c1nc(N)c1c(N)nc(N3CCCCC3CO)c(C#N)c21 (centres undefined) | 1 | 15* | -68 | 16 | 11
Nc1ccccc1-c1nnc(SCc2ccccc2Cl)[nH]c1=O | 11 | 0 | 31 | -6 | 12
CCOc1cccc2cc(C(=O)N3CCOCC3)c(=O)oc12 | -1 | 0 | -16 | 2 | 5
O=C(/C=C/c1ccc(Br)cc1)c1ccco1 | 2 | 3 | -2 | 20 | -5
